Assay results reported in PubChem BioAssay AID1159580 (chemical genetic matrix, 2015).
Several values for one entry are separate records, joined by “and”; a condition that tells them apart may be missing. Equal entries are not always repeated. Screen size: about 5,500 compounds; about 2,000 (36%) were called active. Not shown: some 18% with an inconclusive outcome. Rule as the data show it: active = normalized growth mostly below about 0.91 (no sharp cut-off); inconclusive = no clear call, values can overlap the other calls; inactive = mostly above about 0.92. This is one part of the list.

Test: chemical genetic growth profiling, strain panel (AID 1159580);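 also: tested at 20 µM; growth read once vehicle control cultures reached saturation at 30 °C; 1 = growth at the plate median or of vehicle wells; lower values mean less growth of the strain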
Settings: S. cerevisiae deletion strains, growth OD

Measured: normalized growth

CCCCCCC(C)OC(=O)COc1ccc(Cl)cc1Cl (configuration not stated)
inactive: locus YAL013W, strain DEP1, active compounds read low 0.981 | locus YAL021C, strain ccr4, active compounds read low 0.991 | locus YAL026C, strain drs2, active compounds read low 0.993 | locus YAL030W, strain snc1, active compounds read low 0.99 | locus YBL061C, strain skt5, active compounds read low 0.996 | locus YBR009C, strain hhf1, active compounds read low 0.985 | locus YBR021W, strain FUR4, active compounds read low 1 | locus YBR023C, strain chs3, active compounds read low 0.99 | locus YBR171W, strain sec66, active compounds read low 0.99 | locus YBR229C, strain ROT2, active compounds read low 0.996 | locus YBR231C, strain swc5, active compounds read low 0.984 | locus YBR279W, strain paf1, active compounds read low 0.994 | locus YCL011C, strain gbp2, active compounds read low 0.987 | locus YCL016C, strain dcc1, active compounds read low 0.988 | locus YCL029C, strain bik1, active compounds read low 1 | locus YCL061C, strain MRC1, active compounds read low 0.993 | locus YCL069W, strain vba3, active compounds read low 0.992 | locus YCR088W, strain abp1, active compounds read low 0.996 | locus YDL005C, strain med2, active compounds read low 0.996 | locus YDL035C, strain GPR1, active compounds read low 0.955 | locus YDL040C, strain nat1, active compounds read low 0.985 | locus YDL074C, strain BRE1, active compounds read low 0.968 | locus YDL101C, strain DUN1, active compounds read low 0.985 | locus YDL134C, strain PPH21, active compounds read low 1 | locus YDL185W, strain tfp1, active compounds read low 1.01 | locus YDL192W, strain arf1, active compounds read low 1 | locus YDR001C, strain nth1, active compounds read low 0.99 | locus YDR069C, strain doa4, active compounds read low 0.97 | locus YDR101C, strain arx1, active compounds read low 0.996 | locus YDR137W, strain rgp1, active compounds read low 0.987 | locus YDR150W, strain NUM1, active compounds read low 1.01 | locus YDR159W, strain sac3, active compounds read low 0.992 | locus YDR162C, strain NBP2, active compounds read low 0.939 | locus YDR195W, strain ref2 0.957 | locus YDR297W, strain sur2, active compounds read low 0.988 | locus YDR318W, strain mcm21, active compounds read low 1 | locus YDR334W, strain swr1, active compounds read low 0.988 | locus YDR335W, strain msn5, active compounds read low 0.994 | locus YDR388W, active compounds read low 1 | locus YDR392W, strain spt3, active compounds read low 0.997 | locus YDR502C, strain sam2, active compounds read low 1 | locus YEL003W, strain gim4, active compounds read low 0.988 | locus YEL037C, strain rad23, active compounds read low 0.995 | locus YEL061C, strain CIN8 (second series), active compounds read low 0.988 | locus YEL061C, strain CIN8, active compounds read low 0.986 | locus YER015W, strain faa2, active compounds read low 0.991 | locus YER016W, strain bim1, active compounds read low 0.99 | locus YER110C, active compounds read low 1 | locus YER111C, strain swi4, active compounds read low 1 | locus YER155C, strain BEM2 (second series), active compounds read low 0.989 | locus YER155C, strain BEM2, active compounds read low 0.976 | locus YER167W, strain BCK2, active compounds read low 0.986 | locus YFR010W, strain ubp6, active compounds read low 0.992 | locus YGL078C, strain dbp3, active compounds read low 0.996 | locus YGL086W, strain mad1, active compounds read low 0.997 | locus YGL167C, strain pmr1, active compounds read low 0.993 | locus YGL173C, strain kem1, active compounds read low 0.989 | locus YGL227W, strain vid30, active compounds read low 0.979 | locus YGL240W, strain doc1, active compounds read low 1 | locus YGL248W, strain PDE1, active compounds read low 0.991 | locus YGL253W, strain hxk2, active compounds read low 0.987 | locus YGR078C, strain PAC10, active compounds read low 0.988 | locus YGR135W, strain pre9, active compounds read low 1.01 | locus YGR229C, strain SMI1, active compounds read low 0.891 | locus YGR252W, strain gcn5, active compounds read low 1 | locus YHR013C, strain ard1, active compounds read low 0.988 | locus YHR027C, strain rpn1, active compounds read low 0.996 | locus YHR030C, strain SLT2, active compounds read low 0.974 and 1.03 | locus YHR079C, strain IRE1 (second series), active compounds read low 0.997 | locus YHR079C, strain IRE1, active compounds read low 1.02 | locus YHR094C, strain hxt1, active compounds read low 0.998 | locus YHR129C, strain ARP1, active compounds read low 0.977 | locus YHR142W, strain chs7, active compounds read low 0.988 | locus YHR200W, strain rpn10, active compounds read low 0.993 | locus YIL066C, strain RNR3, active compounds read low 0.963 | locus YIL073C, strain SPO22, active compounds read low 0.957 | locus YIL125W, strain kgd1, active compounds read low 0.996 | locus YIR030C, strain dcg1, active compounds read low 0.996 | locus YJL092W, strain hpr5, active compounds read low 0.994 | locus YJL095W, strain BCK1 (second series), active compounds read low 0.983 | locus YJL095W, strain BCK1, active compounds read low 0.94 and 1.03 | locus YJL115W, strain asf1, active compounds read low 0.989 | locus YJL129C, strain trk1, active compounds read low 0.953 | locus YJL134W, strain LCB3, active compounds read low 0.98 | locus YJL154C, strain vps35, active compounds read low 0.994 | locus YJL164C, strain tpk1, active compounds read low 0.969 | locus YJL166W, strain qcr8, active compounds read low 0.989 | locus YJL168C, strain set2, active compounds read low 1 | locus YJL187C, strain SWE1 (second series), active compounds read low 0.998 | locus YJL187C, strain SWE1, active compounds read low 0.992 | locus YJR043C, strain POL32, active compounds read low 0.969 | locus YJR066W, strain TOR1, active compounds read low 0.949
